This is one part of a sample in which hits are shown more often than they occur.
GluA2 TARP mod – modulators of AMPA receptor GluA2-stargazin complexes. HEK293 GluA2+stargazin, membrane potential dye (FDSS), glutamate EC50; hits were called plate by plate, in both directions. AID 1259245. O88602+P19491. hit rate 3.5% among 40,000. calls only at 30 µM;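 active = any of four per-well response measures lying three or more SD from its plate-wide compound average, in either direction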
GIRK2 act – GIRK2 channel activators by thallium flux | HEK293 GIRK2/NPY4 cells, thallium flux fluorescence | activation (% efficacy), % for hits at 37.5 µM | P48051 | 34,000 tested, under 10 active;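 active = primary screen hit, no activity in plain HEK293 cells, and in GIRK2-only cells above 5% efficacy rising with concentration; inactive = the rest, including fluorescent compounds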;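 note: efficacy is normalized control-subtracted fluorescence 15 s after thallium addition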
Calls only; 0 = inactive; - = not tested or not shown; + = active, no number.

SMILES	GluA2 TARP mod	GIRK2 act
COC(=O)c1ccc(Oc2cn[nH]c2-c2ccc(OC)cc2O)cc1	0	0
Cc1ccccc1-c1ccc(SCC(=O)NCc2ccc3c(c2)OCO3)nn1	+	0
Cc1cc(C(=O)N2CCC3(CC2)OCCN3S(=O)(=O)c2cccs2)c(C)o1	+	0
Cc1cc(=O)[nH]c2cc(NC(=O)c3ccc(Br)o3)ccc12	-	0
COc1ccc(S(=O)(=O)N2CCCCC2CC(=O)NCCc2ccc(Cl)cc2)cc1 (stereo not given)	0	-
CC(C)N1CCc2c(sc(NC(=O)c3ccc(Cl)s3)c2-c2nc3ccccc3s2)C1	+	-
CC(=O)Nc1ccc(NC(=O)C(=O)NCCc2ccc3c(c2)CCCN3C)cc1	0	-
COc1ccc(C2(CNS(=O)(=O)Cc3ccc(F)cc3)CCCC2)cc1	0	0
COc1ccc([N+](=O)[O-])cc1NC(=O)c1ccc(S(=O)(=O)N(C)C2CCCC2)cc1	0	-
O=C(Cc1ccc(F)cc1)Nc1ccccc1NC(=O)c1ccccn1	-	0
COc1ccc(C(=O)Nc2ccc(N3CCCC3=O)cc2)cc1	+	0
O=C(c1ccc(F)cc1F)N1CCN(c2ccc3nnc(-c4ccco4)n3n2)CC1	0	0
Cc1cc([N+](=O)[O-])ccc1NC(=O)c1ccc(=O)n(Cc2ccc(F)cc2)c1	0	0
Cc1ccc(-n2ncc3c(=O)n(CC(=O)N4CCc5ccccc54)cnc32)c(C)c1	+	-
C=CCN1CC(c2nc3ccccc3n2Cc2ccc(Cl)c(Cl)c2)CC1=O (stereo not given)	0	-
CC(C)(Oc1ccc(Cl)cc1)C(=O)N(Cc1ccccn1)Cc1ccco1	-	0

Assay outcomes deposited in PubChem by several laboratories.
